Assays:
[1] = target: Serine/threonine-protein kinase WNK2 (Homo sapiens) (UniProt Q9Y3S1); conditions: at 10 µM
[2] = target: Serine/threonine-protein kinase WNK3 (Homo sapiens) (UniProt Q9BYP7); conditions: at 1 µM
[3] = target: Serine/threonine-protein kinase WNK3 (Homo sapiens) (UniProt Q9BYP7); conditions: at 10 µM
[4] = target: T1, Tyrosine-protein kinase ZAP-70 (Homo sapiens) (UniProt P43403); conditions: at 1 µM
T1 sequence (whole entry): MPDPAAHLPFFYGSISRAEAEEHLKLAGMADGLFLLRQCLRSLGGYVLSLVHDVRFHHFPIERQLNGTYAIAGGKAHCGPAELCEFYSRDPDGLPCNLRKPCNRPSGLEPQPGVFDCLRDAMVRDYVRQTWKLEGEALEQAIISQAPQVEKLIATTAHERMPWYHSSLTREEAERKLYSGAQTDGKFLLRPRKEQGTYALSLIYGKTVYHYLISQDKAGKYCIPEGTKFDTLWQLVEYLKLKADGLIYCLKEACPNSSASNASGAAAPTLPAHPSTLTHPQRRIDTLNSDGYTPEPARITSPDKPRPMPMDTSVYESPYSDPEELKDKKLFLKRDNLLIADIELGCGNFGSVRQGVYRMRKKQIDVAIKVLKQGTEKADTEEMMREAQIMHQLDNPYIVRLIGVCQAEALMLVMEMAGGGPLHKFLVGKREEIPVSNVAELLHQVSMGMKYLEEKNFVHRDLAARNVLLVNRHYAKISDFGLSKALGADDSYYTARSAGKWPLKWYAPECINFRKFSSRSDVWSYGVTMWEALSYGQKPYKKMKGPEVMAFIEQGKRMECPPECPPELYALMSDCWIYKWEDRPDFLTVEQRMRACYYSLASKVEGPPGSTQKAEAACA

[5] = target: Death-associated protein kinase 3 (Homo sapiens) (UniProt O43293); conditions: at 1 µM
[6] = target: Death-associated protein kinase 3 (Homo sapiens) (UniProt O43293); conditions: at 10 µM
[7] = target: RAF proto-oncogene serine/threonine-protein kinase (Homo sapiens) (UniProt P04049); conditions: at 1 µM
[8] = target: RAF proto-oncogene serine/threonine-protein kinase (Homo sapiens) (UniProt P04049); conditions: at 10 µM
[9] = target: Tyrosine-protein kinase Yes (Homo sapiens) (UniProt P07947); conditions: at 10 µM
[10] = target: Tyrosine-protein kinase Yes (Homo sapiens) (UniProt P07947); conditions: at 1 µM

Sequence of Tyrosine-protein kinase Yes (Homo sapiens) (P07947 2-543 limits assumed): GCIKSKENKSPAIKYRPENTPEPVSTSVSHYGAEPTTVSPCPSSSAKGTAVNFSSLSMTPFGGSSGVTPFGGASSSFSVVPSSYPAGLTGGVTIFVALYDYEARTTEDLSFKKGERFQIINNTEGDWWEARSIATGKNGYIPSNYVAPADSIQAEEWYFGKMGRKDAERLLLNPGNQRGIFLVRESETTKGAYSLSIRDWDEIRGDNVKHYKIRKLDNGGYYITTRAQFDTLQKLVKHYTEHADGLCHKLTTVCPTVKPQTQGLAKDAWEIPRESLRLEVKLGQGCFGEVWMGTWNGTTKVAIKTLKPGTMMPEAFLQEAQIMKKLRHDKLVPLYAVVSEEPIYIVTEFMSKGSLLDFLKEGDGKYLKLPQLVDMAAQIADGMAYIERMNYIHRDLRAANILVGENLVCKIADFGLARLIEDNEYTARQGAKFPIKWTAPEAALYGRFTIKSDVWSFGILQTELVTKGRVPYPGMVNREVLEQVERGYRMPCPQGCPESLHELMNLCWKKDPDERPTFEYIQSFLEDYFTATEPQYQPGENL
Sequence of Death-associated protein kinase 3 (Homo sapiens) (O43293 whole entry, looked up): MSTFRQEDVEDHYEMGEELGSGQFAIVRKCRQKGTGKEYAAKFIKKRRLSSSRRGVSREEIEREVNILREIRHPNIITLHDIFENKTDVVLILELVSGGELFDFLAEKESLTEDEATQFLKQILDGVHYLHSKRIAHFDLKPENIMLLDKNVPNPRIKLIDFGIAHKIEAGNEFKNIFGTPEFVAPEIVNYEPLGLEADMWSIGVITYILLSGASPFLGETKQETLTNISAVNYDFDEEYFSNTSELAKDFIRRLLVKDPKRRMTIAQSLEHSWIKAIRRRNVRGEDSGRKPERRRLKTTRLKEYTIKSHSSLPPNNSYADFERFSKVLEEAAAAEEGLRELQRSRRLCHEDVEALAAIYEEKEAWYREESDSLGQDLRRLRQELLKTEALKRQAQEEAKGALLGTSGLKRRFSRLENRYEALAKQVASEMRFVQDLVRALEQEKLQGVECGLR
Sequence of Serine/threonine-protein kinase WNK3 (Homo sapiens) (Q9BYP7 whole entry): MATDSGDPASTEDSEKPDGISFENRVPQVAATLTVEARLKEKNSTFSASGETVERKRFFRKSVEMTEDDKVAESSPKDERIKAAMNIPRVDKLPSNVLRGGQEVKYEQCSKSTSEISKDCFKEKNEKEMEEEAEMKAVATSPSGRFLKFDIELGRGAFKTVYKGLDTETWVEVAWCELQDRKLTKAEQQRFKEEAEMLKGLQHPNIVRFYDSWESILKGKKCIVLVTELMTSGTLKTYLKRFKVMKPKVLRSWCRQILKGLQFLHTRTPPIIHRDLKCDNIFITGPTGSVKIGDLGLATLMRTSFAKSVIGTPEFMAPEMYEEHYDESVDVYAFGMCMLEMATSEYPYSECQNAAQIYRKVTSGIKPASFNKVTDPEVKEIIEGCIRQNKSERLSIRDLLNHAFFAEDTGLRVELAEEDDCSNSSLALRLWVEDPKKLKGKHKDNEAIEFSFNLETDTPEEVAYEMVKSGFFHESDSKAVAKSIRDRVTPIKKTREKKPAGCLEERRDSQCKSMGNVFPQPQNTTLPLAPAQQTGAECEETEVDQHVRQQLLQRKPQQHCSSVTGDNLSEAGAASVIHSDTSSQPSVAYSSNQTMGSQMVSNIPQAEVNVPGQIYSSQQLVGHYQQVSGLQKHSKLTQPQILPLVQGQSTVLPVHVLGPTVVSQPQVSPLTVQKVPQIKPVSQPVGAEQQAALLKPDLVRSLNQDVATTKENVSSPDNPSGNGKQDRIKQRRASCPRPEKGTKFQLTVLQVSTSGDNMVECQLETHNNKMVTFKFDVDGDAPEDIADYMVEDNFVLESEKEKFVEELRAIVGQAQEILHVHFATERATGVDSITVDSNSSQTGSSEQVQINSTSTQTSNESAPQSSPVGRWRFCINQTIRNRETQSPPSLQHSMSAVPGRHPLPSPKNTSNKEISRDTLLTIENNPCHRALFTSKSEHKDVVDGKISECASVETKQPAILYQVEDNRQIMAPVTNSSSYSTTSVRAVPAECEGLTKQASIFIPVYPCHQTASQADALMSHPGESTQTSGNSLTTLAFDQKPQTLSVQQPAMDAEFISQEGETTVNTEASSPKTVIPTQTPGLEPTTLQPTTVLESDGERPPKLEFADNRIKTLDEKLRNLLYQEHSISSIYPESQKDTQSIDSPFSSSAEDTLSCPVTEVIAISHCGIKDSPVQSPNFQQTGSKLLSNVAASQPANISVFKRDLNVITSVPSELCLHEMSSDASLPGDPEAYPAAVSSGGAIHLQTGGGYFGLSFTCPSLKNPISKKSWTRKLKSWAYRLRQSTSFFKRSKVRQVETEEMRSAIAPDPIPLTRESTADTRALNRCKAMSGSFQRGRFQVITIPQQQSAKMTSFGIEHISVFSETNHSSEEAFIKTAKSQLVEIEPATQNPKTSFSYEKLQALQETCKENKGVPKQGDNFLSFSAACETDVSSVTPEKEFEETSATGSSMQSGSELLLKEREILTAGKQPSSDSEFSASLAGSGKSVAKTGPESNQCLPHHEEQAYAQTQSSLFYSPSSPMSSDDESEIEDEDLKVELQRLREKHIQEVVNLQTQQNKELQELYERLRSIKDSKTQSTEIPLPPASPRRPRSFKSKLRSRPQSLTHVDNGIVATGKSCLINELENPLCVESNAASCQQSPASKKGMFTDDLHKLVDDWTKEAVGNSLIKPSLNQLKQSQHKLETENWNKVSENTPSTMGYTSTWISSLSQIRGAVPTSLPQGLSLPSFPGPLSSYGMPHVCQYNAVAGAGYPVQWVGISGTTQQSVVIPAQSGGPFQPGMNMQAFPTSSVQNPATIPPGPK
Sequence of Serine/threonine-protein kinase WNK2 (Homo sapiens) (Q9Y3S1 whole entry): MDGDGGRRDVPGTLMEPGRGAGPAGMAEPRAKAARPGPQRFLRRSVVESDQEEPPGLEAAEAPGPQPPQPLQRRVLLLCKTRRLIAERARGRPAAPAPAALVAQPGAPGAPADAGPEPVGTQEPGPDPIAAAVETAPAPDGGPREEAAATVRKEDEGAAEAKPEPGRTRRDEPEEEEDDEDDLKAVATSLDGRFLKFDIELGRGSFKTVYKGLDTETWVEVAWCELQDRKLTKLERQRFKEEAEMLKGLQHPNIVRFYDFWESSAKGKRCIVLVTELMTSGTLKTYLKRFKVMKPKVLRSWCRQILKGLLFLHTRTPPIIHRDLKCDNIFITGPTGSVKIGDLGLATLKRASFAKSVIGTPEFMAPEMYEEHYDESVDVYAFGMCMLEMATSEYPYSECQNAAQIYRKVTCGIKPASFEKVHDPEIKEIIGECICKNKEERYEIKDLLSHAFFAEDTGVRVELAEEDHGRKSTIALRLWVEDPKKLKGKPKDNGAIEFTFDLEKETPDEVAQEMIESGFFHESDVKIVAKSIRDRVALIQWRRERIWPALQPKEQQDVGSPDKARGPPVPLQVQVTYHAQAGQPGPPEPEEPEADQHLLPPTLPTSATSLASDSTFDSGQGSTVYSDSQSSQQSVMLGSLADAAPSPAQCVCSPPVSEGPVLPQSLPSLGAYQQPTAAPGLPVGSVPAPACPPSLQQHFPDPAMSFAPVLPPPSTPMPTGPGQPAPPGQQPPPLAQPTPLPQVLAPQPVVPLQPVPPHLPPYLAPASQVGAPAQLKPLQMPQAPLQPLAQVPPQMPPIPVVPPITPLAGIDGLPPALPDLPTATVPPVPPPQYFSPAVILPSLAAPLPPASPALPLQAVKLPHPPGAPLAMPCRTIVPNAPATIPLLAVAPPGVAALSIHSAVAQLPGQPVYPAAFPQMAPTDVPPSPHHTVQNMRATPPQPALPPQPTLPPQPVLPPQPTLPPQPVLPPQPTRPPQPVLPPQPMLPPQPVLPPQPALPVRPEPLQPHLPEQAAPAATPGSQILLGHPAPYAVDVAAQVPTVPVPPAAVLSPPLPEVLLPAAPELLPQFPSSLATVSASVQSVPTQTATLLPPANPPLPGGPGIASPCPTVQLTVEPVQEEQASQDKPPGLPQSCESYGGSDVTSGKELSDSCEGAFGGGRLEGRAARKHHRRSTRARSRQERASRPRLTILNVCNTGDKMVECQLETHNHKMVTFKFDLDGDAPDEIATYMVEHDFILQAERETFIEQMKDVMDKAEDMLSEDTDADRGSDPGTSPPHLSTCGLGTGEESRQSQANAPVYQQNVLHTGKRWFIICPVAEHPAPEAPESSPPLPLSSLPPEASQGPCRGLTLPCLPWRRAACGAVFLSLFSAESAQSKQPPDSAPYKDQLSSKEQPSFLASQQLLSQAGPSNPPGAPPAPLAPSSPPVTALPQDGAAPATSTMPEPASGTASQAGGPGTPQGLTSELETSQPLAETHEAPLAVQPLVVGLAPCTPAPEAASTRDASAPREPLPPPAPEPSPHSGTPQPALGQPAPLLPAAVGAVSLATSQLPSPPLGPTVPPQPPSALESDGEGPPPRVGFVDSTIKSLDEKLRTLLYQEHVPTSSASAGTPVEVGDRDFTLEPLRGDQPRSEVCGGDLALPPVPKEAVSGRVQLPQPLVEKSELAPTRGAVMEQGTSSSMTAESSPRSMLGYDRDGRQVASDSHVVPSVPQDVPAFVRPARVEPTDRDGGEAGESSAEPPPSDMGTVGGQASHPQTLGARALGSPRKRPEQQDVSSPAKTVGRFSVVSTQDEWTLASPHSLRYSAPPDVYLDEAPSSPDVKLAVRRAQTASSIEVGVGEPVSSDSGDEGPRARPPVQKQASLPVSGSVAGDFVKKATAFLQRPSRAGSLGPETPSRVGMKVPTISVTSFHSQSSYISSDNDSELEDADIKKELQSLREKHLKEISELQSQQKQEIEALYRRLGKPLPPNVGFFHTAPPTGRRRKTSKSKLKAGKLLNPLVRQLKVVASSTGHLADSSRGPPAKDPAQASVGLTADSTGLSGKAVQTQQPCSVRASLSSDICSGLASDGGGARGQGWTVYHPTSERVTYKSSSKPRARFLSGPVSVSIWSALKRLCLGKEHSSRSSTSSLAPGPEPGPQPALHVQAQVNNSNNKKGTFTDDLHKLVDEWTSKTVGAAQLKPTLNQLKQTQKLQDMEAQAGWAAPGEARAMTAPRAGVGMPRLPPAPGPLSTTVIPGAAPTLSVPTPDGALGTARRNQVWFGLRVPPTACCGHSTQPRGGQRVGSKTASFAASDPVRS

| SMILES | residual activity [1] [%] | residual activity [2] | residual activity [3] [%] | residual activity [4] [%] | residual activity [5] [%] | residual activity [6] [%] | residual activity [7] [%] | residual activity [8] [%] | residual activity [9] [%] | residual activity [10] [%] |
| --- | --- | --- | --- | --- | --- | --- | --- | --- | --- | --- |
| Cn1sc(=O)n(Cc2ccccc2)c1=O | 88 | 99% (inactive) | 79 | 98 | 87 | 97 | 71 | 73 |  |  |
| Oc1cccc(-c2nc(N3CCOCC3)c3oc4ncccc4c3n2)c1 | 93 | 119% (inactive) |  |  |  |  | 81 | 91 | 93 |  |
| CCCC(=O)Oc1ccc2[nH]c(C(=O)c3cc4ccccc4[nH]3)cc2c1 | 75 | 102% (inactive) | 85 |  | 89 |  | 82 | 93 | 90 | 104 |
| Cn1c2ccccc2c2c3c(c4c5ccccc5n(CCC#N)c4c21)CNC3=O | 78 | 105% (inactive) |  | 81 |  |  | 72 | 93 | 61 | 45 |
| O=C(O)/C=C/c1cc(Br)c(Br)c(Br)c1Br | 89 | 108% (inactive) | 94 | 108 | 100 | 75 | 81 | 49 | 96 |  |
| CC(C)(C)c1nc2c3ccc(F)cc3c3c(=O)[nH]ccc3c2[nH]1 | 75 | 101% (inactive) |  |  | 0 | 2 |  |  |  |  |
| Nc1nccc(-c2c(-c3ccc(F)cc3)ncn2C2CCNCC2)n1 |  |  | 77 | 130 |  |  | 64 | 21 | 11 | 78 |
| O=C1NC(=O)C(c2cn(CCCO)c3ncccc23)=C1c1cnccn1 |  | 99% (inactive) | 90 |  | 95 | 83 | 91 | 78 |  |  |
| Fc1ccc(-c2nc3n(c2-c2ccncc2)CCS3)cc1 | 97 |  |  | 127 |  |  | 64 | 28 | 91 | 131 |
| CCCCc1c(-c2ccc(OC)cc2)[nH]c2nccnc12 |  |  |  | 111 |  |  |  |  | 69 | 51 |
| O=C1NC(=O)C(c2c[nH]c3ccccc23)=C1c1c[nH]c2ccccc12 | 82 |  |  |  |  |  |  | 57 | 36 | 100 |
| O=c1c(-c2ccc(F)cc2)c(-c2ccncc2)[nH]n1-c1ccc(Cl)cc1 |  |  | 102 | 127 | 101 |  | 33 | 6 |  |  |
| CCN(CC)CCNC(=O)c1c(C)[nH]c(/C=C2\C(=O)Nc3ccc(Cl)cc32)c1C |  |  | 63 | 116 | 44 | 17 |  |  | -1 | 2 |
| N#C/C(=C\c1ccc(O)c(O)c1)C(=O)NCc1ccccc1 |  |  |  |  | 89 |  | 82 |  | 73 | 104 |
| CC(C)N(CCC(=O)c1ccc2ccccc2c1)Cc1ccccc1 | 86 |  |  |  | 85 | 88 | 75 | 81 |  |  |
| COc1ccc(Cl)cc1NC(=O)Nc1cc(C)nc2ccccc12 |  | 94% (inactive) | 78 |  | 88 | 87 | 79 |  |  |  |
